PubChem BioAssay (NCI)
This is part of a sample that, as a whole, favours compounds with a hit. Of some 83,000 tested, about 20% had one in any assay.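 The endpoint reported here, percent growth, reads 100 for growth as untreated, 0 for no net growth and -100 for all cells dead.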 A number with no mark means an inactive call. The source made the active and inactive calls. How the source made its calls: active means growth percent below 10; inactive means the rest.

How the values were obtained:
Assay in all cases: NCI-60 one-dose screen, 48 h (100 = growth as untreated, 0 = no growth, -100 = all killed)
Conditions in all cases: 10 µM unless noted
[1] = system: SR leukemia
[2] = system: RPMI-8226 leukemia
[3] = system: OVCAR-8 ovarian
[4] = system: OVCAR-5 ovarian
[5] = system: OVCAR-4 ovarian
[6] = system: SK-OV-3 ovarian
[7] = system: IGROV1 ovarian
[8] = system: OVCAR-3 ovarian
[9] = system: HS 578T breast
[10] = system: NCI/ADR-RES ovarian
[11] = system: T-47D breast
[12] = system: BT-549 breast
[13] = system: MDA-MB-435 melanoma
[14] = system: SW-620 colon
[15] = system: MCF7 breast
[16] = system: HCT-116 colon
[17] = system: HCC-2998 colon
[18] = system: KM12 colon

Compound	growth [1]	growth [2]	growth [3]	growth [4]	growth [5]	growth [6]	growth [7]	growth [8]	growth [9]	growth [10]	growth [11]	growth [12]	growth [13]	growth [14]	growth [15]	growth [16]	growth [17]	growth [18]
O=c1ccn(C2OC(F)(CO)C(O)C2F)c(=O)[nH]1 (stereo unspecified)	101%	106%	98.3%	103%	105%	93.4%	112%	107%	94.1%	101%	81.2%	101%	103%	104%	91.6%	104%	99.1%	104%
CCc1c(C(=O)N[C@@H]2c3cc(Cl)ccc3CC[C@@H]2O)[nH]c(C)c1C(C)=O	52.5%	59.7%	71.4%	97.9%	95.9%	74.4%	59%	81.8%	77.5%	82.7%	70.4%	80.7%	97.4%	90.1%	85.3%	51%	95.4%	71.6%
CCNCCNc1cc(C2CCCC2)c(C#N)c2nc3ccccc3n12	-4.31% (active)	1.72% (active)	28.6%	71.2%	-13.5% (active)	40.5%	43.7%	-82% (active)	-6.97% (active)	33.1%	13.8%	9.57% (active)	11.2%	8.01% (active)	29.6%	1.61% (active)	32.7%	35%
N#Cc1c(N)n2c(nc1=Nc1ccc([N+](=O)[O-])cc1)sc1cc(Cl)ccc12	34.7%	49.7%	94.5%	101%	86.1%	76.4%	82.3%	108%	79%	95.2%	78.2%	116%	97.9%	96.4%	77.6%	94.3%	144%	97.2%
O=C1c2ccccc2C(=O)c2cc(Cn3cc[n+](Cc4ccc5ccccc5c4)c3)ccc21	73.7%	17.2%	89.5%	84.6%	58.7%	105%	29.6%	40.8%	92.6%	104%	70.1%	60.1%	84.8%	84.2%	59.2%	84.3%	79.1%	77.8%
Clc1ccc2[nH]c3c(NCCCN4CCOCC4)ncnc3c2c1	-24.2% (active)	52.6%	66.5%	90.8%	77.5%	81.5%	63.1%	85.3%	102%	65.9%	72.2%	77.9%	92.8%	57.2%	74.6%	36.3%	87.4%	86.5%
COc1cc2c(cc1OC)-c1ccc3cc4c(cc3c1N(CCCN(C)C)C2)OCO4	15.3%	17.1%	27.5%	60%	52.4%	55.3%	21.7%	48%	45.5%	65.4%	54.6%	41.2%	44%	25.2%	26%	9.53% (active)	64.6%	38.4%
NC(=S)c1csc(CCNC(=O)c2ccccc2)n1	107%	102%	106%	117%	91.2%	101%	112%	113%	102%	110%	103%	96.5%	110%	105%	90.7%	97.6%	103%	109%
O=C(Nc1ccc(N2CCCCC2)c(Cl)c1)c1ccc(Br)o1	40.8%	55.7%	59%	114%	73%	107%	75.1%	43.6%	72.8%	68%	63%	81.2%	-95.4% (active)	74.2%	49.9%	84.3%	111%	70.1%
CCNCCNc1cc(-c2ccc(Cl)cc2)c(C#N)c2nc3ccccc3n12	-35.6% (active)	-19.4% (active)	10.7%	4.7% (active)	-9.51% (active)	31.5%	22.4%	-78.2% (active)	-36% (active)	22.6%	-60% (active)	-33.4% (active)	-85.7% (active)	-71.9% (active)	-22.8% (active)	-78% (active)	4.11% (active)	27.8%
O=C(c1ccccc1)c1ccc(Cl)c([N+](=O)[O-])c1	-3.1% (active)	82.3%	97.8%	99.1%	99.5%	108%	43.6%	75.7%	87.7%	108%	71.5%	106%	89.5%	16.8%	91.3%	45.2%	88.4%	106%
CCN(CC)CCNc1ccc(C)c2sc3cc(C)ccc3c(=O)c12	6.89% (active)	10.4%	57%	79.5%	85.3%	74.8%	52.4%	76.6%	73%	59.2%	66.5%	68.3%	37.3%	43.6%	43.7%	23.1%	66.4%	60.1%
C[C@@H]1CC[C@@H]2[C@@H]1[C@H](OC(=O)/C=C/c1ccccc1)[C@]1(C3CCCCC3)C[C@@H](NC(=O)CO)[C@@]2(C)O1	93.9%	100%	98.6%	94.6%	102%	112%	101%	98.6%	8.45% (active)	95.4%	95%	98.6%	94.3%	90%	89.6%	85.7%	95.4%	103%
C[C@@H]1C(=O)N(C[C@@H](Cc2ccccc2)NC(=O)OCc2ccccc2)[C@]1(Cc1ccccc1)C(=O)OCc1ccccc1	16.6%	19.6%	40.2%	69.1%	1.48% (active)	54.5%	57.4%	43.3%	55.2%	21%	22.3%	61.3%	48.3%	40.9%	27%	34.4%	72.8%	26%
COc1ccc(N(C)c2nc(Cl)nc3cnn(C)c23)cc1	13.2%	28.2%	12.6%	33%	48.2%	10.6%	23.7%	4.74% (active)	37.8%	2.72% (active)	43.5%	-13.9% (active)	-22.8% (active)	27.8%	15.4%	-18.4% (active)	17.6%	6.55% (active)
NC(N)=N/N=C/c1ccc(Br)cc1	18.4%	21.5%	78.9%	73.5%	51.8%	-19.4% (active)	19.3%	62.3%	67.5%	28.2%	-26.9% (active)	92.3%	-33.1% (active)	16.8%	4.98% (active)	-26.3% (active)	56.7%	18.3%
CNC(=O)c1cc(Oc2ccc3nc(Nc4cc(Cl)cc(Cl)c4)ccc3c2)ccn1	6.56% (active)	57.6%	67.9%	104%	57.2%	86.2%	79.6%	57.8%	64.5%	35.6%	55.6%	58.9%	12.8%	45.6%	38.8%	49%	74.5%	30.2%
